The source of these data is publication PMC11006913.

Holding throughout (test): PBM; 200 nM protein, PBS
Holding throughout (conditions): dsDNA, one strand shown

In assay [1] the target is HESX1 (Homo sapiens, UniProt Q9UBX0 95-180, R165K).
Assay [2] has as its target SHOX (Homo sapiens, UniProt O15266 103-189).
Assay [3] has as its target ALX4 (Homo sapiens, UniProt Q9H161 200-286, Q225E).
The target of assay [4] is HESX1 (Homo sapiens, UniProt Q9UBX0 95-180).
For assay [5], the target named is MSX2 (Homo sapiens, UniProt P35548 130-214, R199I).
Assay [6] concerns the target ALX1 (Homo sapiens, UniProt Q15699 118-204, L144V).
Assay [7] addresses ALX3 (Homo sapiens, UniProt O95076 139-225, N203Q).
Assay [8] has as its target SHOX (Homo sapiens, UniProt O15266 103-189, R173C).
Assay [9] deals with ALX1 (Homo sapiens, UniProt Q15699 118-204, L144R).
Assay [10] addresses ALX3 (Homo sapiens, UniProt O95076 139-225).
The target in assay [11] is PROP1 (Homo sapiens, UniProt O75360 56-141).
Assay [12] concerns the target HESX1 (Homo sapiens, UniProt Q9UBX0 95-180, R109Q).
For assay [13], the target named is PROP1 (Homo sapiens, UniProt O75360 56-141, R99H).
Assay [14] concerns the target ALX3 (Homo sapiens, UniProt O95076 139-225, L168Q).
The target in assay [15] is HESX1 (Homo sapiens, UniProt Q9UBX0 95-180, P111T).
The target in assay [16] is ALX3 (Homo sapiens, UniProt O95076 139-225, L168V).
Assay [17] concerns the target PROP1 (Homo sapiens, UniProt O75360 56-141, F88S).
Assay [18] has as its target HESX1 (Homo sapiens, UniProt Q9UBX0 95-180, F115L).
Assay [19] deals with ALX1 (Homo sapiens, UniProt Q15699 118-204).
Assay [20] has as its target ALX3 (Homo sapiens, UniProt O95076 139-225, N203S).

Sequence of HESX1 (Homo sapiens, UniProt Q9UBX0 95-180, F115L) (Q9UBX0 95-180 F115L): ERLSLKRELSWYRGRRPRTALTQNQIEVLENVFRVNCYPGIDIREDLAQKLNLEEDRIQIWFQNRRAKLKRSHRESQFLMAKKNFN
Sequence of HESX1 (Homo sapiens, UniProt Q9UBX0 95-180, R109Q) (Q9UBX0 95-180 R109Q): as the sequence (Q9UBX0 95-180 F115L) above, with R15Q, L21F counted along it
Sequence of ALX3 (Homo sapiens, UniProt O95076 139-225, L168Q) (O95076 139-225 L168Q): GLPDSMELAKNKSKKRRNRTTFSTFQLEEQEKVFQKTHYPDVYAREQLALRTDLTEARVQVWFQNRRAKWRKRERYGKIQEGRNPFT
Sequence of ALX3 (Homo sapiens, UniProt O95076 139-225, N203Q) (O95076 139-225 N203Q): as the sequence (O95076 139-225 L168Q) above, with Q30L, N65Q counted along it
Sequence of HESX1 (Homo sapiens, UniProt Q9UBX0 95-180, P111T) (Q9UBX0 95-180 P111T): as the sequence (Q9UBX0 95-180 F115L) above, with P17T, L21F counted along it
Sequence of ALX3 (Homo sapiens, UniProt O95076 139-225) (O95076 139-225): as the sequence (O95076 139-225 L168Q) above, with Q30L counted along it
Sequence of ALX3 (Homo sapiens, UniProt O95076 139-225, N203S) (O95076 139-225 N203S): as the sequence (O95076 139-225 L168Q) above, with Q30L, N65S counted along it
Sequence of HESX1 (Homo sapiens, UniProt Q9UBX0 95-180) (Q9UBX0 95-180): as the sequence (Q9UBX0 95-180 F115L) above, with L21F counted along it
Sequence of PROP1 (Homo sapiens, UniProt O75360 56-141, F88S) (O75360 56-141 F88S): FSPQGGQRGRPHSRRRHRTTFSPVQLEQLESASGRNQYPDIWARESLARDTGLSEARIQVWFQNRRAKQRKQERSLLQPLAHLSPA
Sequence of PROP1 (Homo sapiens, UniProt O75360 56-141, R99H) (O75360 56-141 R99H): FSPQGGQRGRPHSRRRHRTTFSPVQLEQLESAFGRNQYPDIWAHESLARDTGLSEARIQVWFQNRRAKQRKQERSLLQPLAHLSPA
Sequence of HESX1 (Homo sapiens, UniProt Q9UBX0 95-180, R165K) (Q9UBX0 95-180 R165K): as the sequence (Q9UBX0 95-180 F115L) above, with L21F, R71K counted along it
Sequence of ALX3 (Homo sapiens, UniProt O95076 139-225, L168V) (O95076 139-225 L168V): as the sequence (O95076 139-225 L168Q) above, with Q30V counted along it
Sequence of PROP1 (Homo sapiens, UniProt O75360 56-141) (O75360 56-141): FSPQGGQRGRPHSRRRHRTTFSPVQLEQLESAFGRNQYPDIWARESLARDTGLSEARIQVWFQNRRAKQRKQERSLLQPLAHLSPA
Sequence of MSX2 (P35548 130-214 R199I): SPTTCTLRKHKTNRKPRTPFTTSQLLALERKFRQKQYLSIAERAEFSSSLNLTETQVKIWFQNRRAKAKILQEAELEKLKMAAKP
Sequence of ALX1 (Homo sapiens, UniProt Q15699 118-204) (Q15699 118-204): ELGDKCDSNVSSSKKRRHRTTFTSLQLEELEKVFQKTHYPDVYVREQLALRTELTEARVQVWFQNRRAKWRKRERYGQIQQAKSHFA
Sequence of ALX1 (Homo sapiens, UniProt Q15699 118-204, L144R) (Q15699 118-204 L144R): as the sequence (Q15699 118-204) above, with L27R counted along it
Sequence of ALX1 (Homo sapiens, UniProt Q15699 118-204, L144V) (Q15699 118-204 L144V): as the sequence (Q15699 118-204) above, with L27V counted along it
Sequence of SHOX (Homo sapiens, UniProt O15266 103-189) (O15266 103-189): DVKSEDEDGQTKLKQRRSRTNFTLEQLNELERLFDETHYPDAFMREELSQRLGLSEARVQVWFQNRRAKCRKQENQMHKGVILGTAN
Sequence of ALX4 (Q9H161 200-286 Q225E): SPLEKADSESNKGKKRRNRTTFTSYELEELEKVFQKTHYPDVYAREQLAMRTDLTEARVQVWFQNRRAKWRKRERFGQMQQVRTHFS
Sequence of SHOX (Homo sapiens, UniProt O15266 103-189, R173C) (O15266 103-189 R173C): as the sequence (O15266 103-189) above, with R71C counted along it

On to AACTAATT, for which the binding signal was 11.5 upbm affinity estimate (log intensity, higher = more binding, comparable within an allelic series) in assay [1]; 11.5 upbm affinity estimate (log intensity, higher = more binding, comparable within an allelic series) in assay [2]; 12.7 upbm affinity estimate (log intensity, higher = more binding, comparable within an allelic series) in assay [3]; 11.5 upbm affinity estimate (log intensity, higher = more binding, comparable within an allelic series) in assay [4]; 12.2 upbm affinity estimate (log intensity, higher = more binding, comparable within an allelic series) in assay [5]; 11.5 upbm affinity estimate (log intensity, higher = more binding, comparable within an allelic series) in assay [6]. Besides, the binding signal in [7] was 8.44 upbm affinity estimate (log intensity, higher = more binding, comparable within an allelic series); in assay [8], 9.12 upbm affinity estimate (log intensity, higher = more binding, comparable within an allelic series); in assay [9] it was 11.2 upbm affinity estimate (log intensity, higher = more binding, comparable within an allelic series); in assay [10] it was 12.4 upbm affinity estimate (log intensity, higher = more binding, comparable within an allelic series); in [11] it was 11.2 upbm affinity estimate (log intensity, higher = more binding, comparable within an allelic series); in assay [12], 8.89 upbm affinity estimate (log intensity, higher = more binding, comparable within an allelic series). In addition, the binding signal in [13] is 11.1 upbm affinity estimate (log intensity, higher = more binding, comparable within an allelic series); in [14], 10.3 upbm affinity estimate (log intensity, higher = more binding, comparable within an allelic series); in assay [15], 10.3 upbm affinity estimate (log intensity, higher = more binding, comparable within an allelic series); in assay [16], 9.88 upbm affinity estimate (log intensity, higher = more binding, comparable within an allelic series); in assay [17], 7.84 upbm affinity estimate (log intensity, higher = more binding, comparable within an allelic series); in assay [18], 7.81 upbm affinity estimate (log intensity, higher = more binding, comparable within an allelic series). For the same sequence, the binding signal is 12.3 upbm affinity estimate (log intensity, higher = more binding, comparable within an allelic series) in assay [19] and 8.58 upbm affinity estimate (log intensity, higher = more binding, comparable within an allelic series) in [20].
As to CAATTATA, the binding signal was 12.8 upbm affinity estimate (log intensity, higher = more binding, comparable within an allelic series) in assay [1]; 12.2 upbm affinity estimate (log intensity, higher = more binding, comparable within an allelic series) in assay [2]; 13.4 upbm affinity estimate (log intensity, higher = more binding, comparable within an allelic series) in [3]; 12.8 upbm affinity estimate (log intensity, higher = more binding, comparable within an allelic series) in [4]; 13.1 upbm affinity estimate (log intensity, higher = more binding, comparable within an allelic series) in assay [5]; 11.7 upbm affinity estimate (log intensity, higher = more binding, comparable within an allelic series) in assay [6]. For the same sequence, the binding signal in [7] is 8.6 upbm affinity estimate (log intensity, higher = more binding, comparable within an allelic series); in [8], 9.46 upbm affinity estimate (log intensity, higher = more binding, comparable within an allelic series); in [9], 11.4 upbm affinity estimate (log intensity, higher = more binding, comparable within an allelic series); in assay [10], 12.5 upbm affinity estimate (log intensity, higher = more binding, comparable within an allelic series); in [11] it was 11.4 upbm affinity estimate (log intensity, higher = more binding, comparable within an allelic series); in [12], 8.93 upbm affinity estimate (log intensity, higher = more binding, comparable within an allelic series). For the same sequence, the binding signal in assay [13] is 11.5 upbm affinity estimate (log intensity, higher = more binding, comparable within an allelic series); in assay [14], 10.7 upbm affinity estimate (log intensity, higher = more binding, comparable within an allelic series); in [15] it was 11.4 upbm affinity estimate (log intensity, higher = more binding, comparable within an allelic series); in [16] it was 10.2 upbm affinity estimate (log intensity, higher = more binding, comparable within an allelic series); in assay [17] it was 7.86 upbm affinity estimate (log intensity, higher = more binding, comparable within an allelic series); in [18], 8.06 upbm affinity estimate (log intensity, higher = more binding, comparable within an allelic series). The binding signal in [19] was 12.3 upbm affinity estimate (log intensity, higher = more binding, comparable within an allelic series); in [20] it was 8.66 upbm affinity estimate (log intensity, higher = more binding, comparable within an allelic series).
Regarding GAGCTGGC, the binding signal in assay [1] is 6.31 upbm affinity estimate (log intensity, higher = more binding, comparable within an allelic series); in assay [4], 6.3 upbm affinity estimate (log intensity, higher = more binding, comparable within an allelic series); in assay [12], 6.49 upbm affinity estimate (log intensity, higher = more binding, comparable within an allelic series); in assay [15], 6.25 upbm affinity estimate (log intensity, higher = more binding, comparable within an allelic series); in [18] it was 6.47 upbm affinity estimate (log intensity, higher = more binding, comparable within an allelic series).
Consider CCGAGACC, for which the binding signal was 6.38 upbm affinity estimate (log intensity, higher = more binding, comparable within an allelic series) in [1]; 6.35 upbm affinity estimate (log intensity, higher = more binding, comparable within an allelic series) in assay [4]; 7.75 upbm affinity estimate (log intensity, higher = more binding, comparable within an allelic series) in assay [7]; 7.48 upbm affinity estimate (log intensity, higher = more binding, comparable within an allelic series) in assay [10]; 6.57 upbm affinity estimate (log intensity, higher = more binding, comparable within an allelic series) in assay [11]; 6.45 upbm affinity estimate (log intensity, higher = more binding, comparable within an allelic series) in assay [12]. Moreover, the binding signal in assay [13] was 6.84 upbm affinity estimate (log intensity, higher = more binding, comparable within an allelic series); in assay [14], 7.73 upbm affinity estimate (log intensity, higher = more binding, comparable within an allelic series); in [15] it was 6.33 upbm affinity estimate (log intensity, higher = more binding, comparable within an allelic series); in assay [16] it was 7.74 upbm affinity estimate (log intensity, higher = more binding, comparable within an allelic series); in [17], 6.43 upbm affinity estimate (log intensity, higher = more binding, comparable within an allelic series); in [18], 6.5 upbm affinity estimate (log intensity, higher = more binding, comparable within an allelic series). Also, the binding signal in [20] was 7.73 upbm affinity estimate (log intensity, higher = more binding, comparable within an allelic series).
As for CCGTAGGC, the binding signal in assay [1] was 6.41 upbm affinity estimate (log intensity, higher = more binding, comparable within an allelic series); in [4] it was 6.44 upbm affinity estimate (log intensity, higher = more binding, comparable within an allelic series); in assay [12], 6.53 upbm affinity estimate (log intensity, higher = more binding, comparable within an allelic series); in assay [15], 6.41 upbm affinity estimate (log intensity, higher = more binding, comparable within an allelic series); in assay [18] it was 6.48 upbm affinity estimate (log intensity, higher = more binding, comparable within an allelic series).
